The text below walks through data of PubChem BioAssay (NCI).

Test systems include HCT-15 colon; HT29 colon; SNB-75 CNS; SNB-19 CNS; U251 CNS; PC-3 prostate; SK-MEL-5 melanoma; UACC-62 melanoma; LOX IMVI melanoma; SK-MEL-28 melanoma.
Common to all, as to experiment: NCI-60 one-dose screen, 48 h (100 = growth as untreated, 0 = no growth, -100 = all killed)
Holding throughout (details): 10 µM unless noted

SMILES strings stand for the structures. The panel holds about 83,000 compounds, 20% with a hit somewhere; the sample as a whole holds those more often.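 Single-concentration screen, 48 h exposure, 96-well plates. Endpoint: percent growth. Below 10 = active.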 Values without a mark were called inactive. Activity calls are given as the source filed them.

Consider `CCCCC1CCCC12NC(=O)NC2=O` (stereo not given), for which the growth was 103% in the test on HCT-15 colon; 110% in the test with HT29 colon; 107% in the test on SNB-75 CNS; 104% with SNB-19 CNS; 99.5% in the test on U251 CNS; 95% with PC-3 prostate. Further, the growth in the test on SK-MEL-5 melanoma is 117%; with UACC-62 melanoma, 93.8%; in the test with LOX IMVI melanoma, 88.9%; in the test on SK-MEL-28 melanoma it was 113%.
Take `C=C(C)[C@@H]1CC[C@]2(N=C=O)CC[C@]3(C)[C@H](CC[C@@H]4[C@@]5(C)Cc6c([nH]c7ccccc67)C(C)(C)[C@@H]5CC[C@]43C)[C@@H]12`: the growth is 47% in the test on HCT-15 colon; 98.5% in the test on HT29 colon; 79.8% in the test with SNB-75 CNS; 91.4% in the test with SNB-19 CNS; 65.4% with U251 CNS; 40.3% in the test with PC-3 prostate. The growth in the test with SK-MEL-5 melanoma was 101%; in the test on UACC-62 melanoma, 101%; with LOX IMVI melanoma it was 87.7%; in the test with SK-MEL-28 melanoma, 106%.
Turning to `O=C(O)c1cn(C2CC2)c2cc(N3CCN(C(=O)Nc4nc(-c5ccccc5)cs4)CC3)c(F)cc2c1=O`, the growth in the test on HCT-15 colon is 29.9%; in the test with HT29 colon it was 4.04% (active); in the test with SNB-75 CNS, 9.5% (active); in the test with SNB-19 CNS it was 21.6%; with U251 CNS, 9.17% (active); with PC-3 prostate, 11.3%. Further, the growth in the test on SK-MEL-5 melanoma was 3.08% (active); in the test with UACC-62 melanoma, 15.2%; in the test on LOX IMVI melanoma, -81.8% (active); in the test on SK-MEL-28 melanoma, 52.9%.
In the case of `CC1(C)C2CC1C1(/C=N\Nc3ccccc3)C(C2)C(C#N)(C#N)C1(C#N)C#N` (stereo not given), the growth in the test on HCT-15 colon was 87.3%; in the test with HT29 colon, 102%; with SNB-75 CNS, 91.4%; in the test with SNB-19 CNS, 96.2%; in the test on U251 CNS it was 94.8%; in the test with PC-3 prostate, 72.2%. In addition, the growth was 94.4% with SK-MEL-5 melanoma, 58.5% with UACC-62 melanoma, 52.2% in the test on LOX IMVI melanoma and 106% in the test with SK-MEL-28 melanoma.
`CCCCCCNC(=O)Oc1ccc(/C(=C(\C)c2ccc(Cl)cc2)c2ccc(OCCN(CC)CC)cc2)cc1`: the growth in the test with HCT-15 colon was 1.93% (active); in the test on HT29 colon it was -14.2% (active); in the test with SNB-75 CNS, 77.2%; in the test with SNB-19 CNS it was 74.5%; in the test on U251 CNS it was 41.7%; in the test on PC-3 prostate it was 56.7%. Further, the growth in the test with SK-MEL-5 melanoma was 51.9%; in the test with UACC-62 melanoma, 73.3%; in the test on LOX IMVI melanoma it was 44.2%; in the test with SK-MEL-28 melanoma, 66%.
In the case of `Cc1cccc2c3c(sc12)C(c1ccc(F)cc1)C(C#N)=C(N)O3` (stereo not given), the growth was 8.13% (active) in the test with HCT-15 colon; 9.55% (active) with HT29 colon; 23.4% with SNB-75 CNS; 23.8% in the test on SNB-19 CNS; 25.5% in the test with U251 CNS; 8.46% (active) in the test with PC-3 prostate. Moreover, the growth with SK-MEL-5 melanoma was -3.29% (active); in the test on UACC-62 melanoma, 24.9%; with LOX IMVI melanoma it was 9.86% (active); in the test with SK-MEL-28 melanoma it was 62%.
In the case of `Cc1ccc(C(=O)NN2C(=O)CSC2c2cccc([N+](=O)[O-])c2)cn1` (stereo not given), the growth in the test on HCT-15 colon is 109%; with HT29 colon it was 104%; in the test with SNB-75 CNS, 84.6%; with SNB-19 CNS, 93.2%; in the test with U251 CNS, 95.6%; in the test with PC-3 prostate, 86.6%. Also, the growth in the test with SK-MEL-5 melanoma was 104%; in the test on UACC-62 melanoma it was 98.1%; with LOX IMVI melanoma it was 90%; with SK-MEL-28 melanoma, 124%.
Take `O=C(Nc1ccc(Cl)cc1F)c1cc(Cl)ccc1O`: the growth was -4.97% (active) in the test with HCT-15 colon; 19.5% in the test on HT29 colon; -6.93% (active) in the test on SNB-75 CNS; 13.6% with SNB-19 CNS; 9.73% (active) in the test with U251 CNS; 0.161% (active) with PC-3 prostate. The growth is -90.5% (active) in the test with SK-MEL-5 melanoma, -41.2% (active) in the test on UACC-62 melanoma, -18.9% (active) in the test with LOX IMVI melanoma and -3.71% (active) with SK-MEL-28 melanoma.
Consider `COC1=C(C)C(=O)c2c(c(CCCl)c3n2CCC3OC(C)=O)C1=O` (stereo not given), for which the growth in the test on HCT-15 colon is 1.95% (active); in the test with HT29 colon, -15.6% (active); in the test with SNB-75 CNS it was -44.6% (active); with SNB-19 CNS, 1.56% (active); in the test with U251 CNS, -9.94% (active); in the test with PC-3 prostate, -10.6% (active). For the same compound, the growth is -66.7% (active) in the test with SK-MEL-5 melanoma, -71% (active) in the test on UACC-62 melanoma, -34.8% (active) with LOX IMVI melanoma and -32% (active) with SK-MEL-28 melanoma.
For `CNc1nc2c(s1)C(c1cccc(F)c1)CC(=O)N2` (stereo not given), the growth was 104% with HCT-15 colon; 104% with HT29 colon; 76.8% in the test on SNB-75 CNS; 92.8% in the test with SNB-19 CNS; 94.6% in the test with U251 CNS; 98.5% with PC-3 prostate. The growth with SK-MEL-5 melanoma was 101%; in the test on UACC-62 melanoma, 92.3%; in the test on LOX IMVI melanoma it was 98.4%; in the test with SK-MEL-28 melanoma, 103%.
As to `O=C(/C=C/c1sc(Cl)nc1Cl)c1ccc(Br)cc1`, the growth was 32.4% in the test on HCT-15 colon; 91.2% with HT29 colon; 95% in the test with SNB-75 CNS; 90.6% in the test on SNB-19 CNS; 60.1% in the test on U251 CNS; 95.5% with PC-3 prostate. The growth in the test on SK-MEL-5 melanoma is 89.2%; with UACC-62 melanoma it was 95.3%; in the test on LOX IMVI melanoma, 5.31% (active); in the test on SK-MEL-28 melanoma it was 100%.
`COc1ccc(C2CC(c3ccc(Nc4ccnc5cc(Cl)ccc45)cc3)=NN2C=O)cc1` (stereo not given): the growth in the test with HCT-15 colon was 23.6%; in the test on HT29 colon, 33.2%; in the test on SNB-75 CNS it was 77.1%; in the test on SNB-19 CNS it was 81.5%; in the test on U251 CNS, 63.4%; in the test on PC-3 prostate, 72.3%. The growth was 41.2% in the test with SK-MEL-5 melanoma, 54.5% in the test on UACC-62 melanoma, 20% in the test on LOX IMVI melanoma and 74.9% with SK-MEL-28 melanoma.
Turning to `Brc1ccc2[nH]cc(-c3nc(-c4c[nH]c5ccncc45)cs3)c2c1`, the growth is -67.8% (active) in the test with HCT-15 colon; -63.2% (active) in the test with HT29 colon; 51.9% in the test on SNB-75 CNS; -79.5% (active) with SNB-19 CNS; -83.9% (active) with U251 CNS; -66.8% (active) in the test with PC-3 prostate. Further, the growth in the test on SK-MEL-5 melanoma was -44.1% (active); in the test on UACC-62 melanoma it was -79.4% (active); in the test with LOX IMVI melanoma, -97.4% (active); in the test with SK-MEL-28 melanoma, -95.6% (active).
